For eleven compounds, Percent Effect results are on record in ChEMBL document CHEMBL3988442, “University of Dundee, Small-Polar-MMV Screening Library” (2021).

For some assays here: Measured potencies and affinities stand elsewhere.

Common to all, as to design: scale not given: direction of the effect not stated beside the values
Assay [1] concerns the target Protein translocase subunit SecA (Escherichia coli (strain K12)) (UniProt P10408). In words: Assay to Identify E. coli SecA ATPase Inhibitors. The format is functional. The note with it: 30 µM.
Assay [2] deals with T1, Ubiquitin-activating enzyme e1, putative (Leishmania donovani (strain BPK282A1)) (UniProt E9BSI1).
T1 sequence (whole entry): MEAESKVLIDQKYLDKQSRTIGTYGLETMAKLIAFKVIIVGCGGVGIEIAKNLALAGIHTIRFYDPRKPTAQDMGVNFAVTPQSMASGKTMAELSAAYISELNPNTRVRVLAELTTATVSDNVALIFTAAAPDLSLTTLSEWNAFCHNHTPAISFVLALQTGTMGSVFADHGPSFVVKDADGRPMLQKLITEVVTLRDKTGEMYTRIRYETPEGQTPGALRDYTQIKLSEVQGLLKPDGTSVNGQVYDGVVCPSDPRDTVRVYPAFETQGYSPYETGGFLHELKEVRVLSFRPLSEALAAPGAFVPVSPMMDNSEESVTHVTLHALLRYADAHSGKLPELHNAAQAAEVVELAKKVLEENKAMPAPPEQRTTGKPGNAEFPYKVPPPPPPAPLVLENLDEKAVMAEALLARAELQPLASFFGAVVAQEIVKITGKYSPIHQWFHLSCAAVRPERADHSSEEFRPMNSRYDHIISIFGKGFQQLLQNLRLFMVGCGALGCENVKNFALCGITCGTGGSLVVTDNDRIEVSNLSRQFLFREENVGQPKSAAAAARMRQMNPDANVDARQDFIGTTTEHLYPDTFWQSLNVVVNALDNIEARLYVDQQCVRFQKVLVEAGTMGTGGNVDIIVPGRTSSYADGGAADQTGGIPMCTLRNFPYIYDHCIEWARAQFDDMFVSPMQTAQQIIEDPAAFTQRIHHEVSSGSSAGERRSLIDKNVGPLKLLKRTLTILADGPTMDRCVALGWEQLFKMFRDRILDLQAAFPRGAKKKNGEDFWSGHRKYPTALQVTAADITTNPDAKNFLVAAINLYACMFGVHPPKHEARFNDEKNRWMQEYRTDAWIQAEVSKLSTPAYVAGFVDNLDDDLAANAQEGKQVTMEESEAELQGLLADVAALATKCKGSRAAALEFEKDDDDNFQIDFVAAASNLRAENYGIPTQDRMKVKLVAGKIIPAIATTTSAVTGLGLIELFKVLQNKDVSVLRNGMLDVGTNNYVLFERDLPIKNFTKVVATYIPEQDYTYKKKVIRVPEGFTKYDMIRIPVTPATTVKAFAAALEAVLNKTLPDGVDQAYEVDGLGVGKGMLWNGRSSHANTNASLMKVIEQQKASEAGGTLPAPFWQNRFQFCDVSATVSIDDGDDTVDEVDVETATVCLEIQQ
The assay is described as follows: Leishmania donovani Ubiquitin Activating Enzyme (LdE1). It is filed as functional. The note with it: 30 µM.

Assay [3] deals with Sialic acid-binding Ig-like lectin 9 (Homo sapiens) (UniProt Q9Y336). The assay is described as follows: Hs-Siglec9 ALPHAscreen SOP 20170721. The note with it: 10 µM. On the technique in general: Alpha assays give light when donor and acceptor beads are brought close together.
Sialic acid-binding Ig-like lectin 9 (Homo sapiens), sequence (Q9Y336 whole entry): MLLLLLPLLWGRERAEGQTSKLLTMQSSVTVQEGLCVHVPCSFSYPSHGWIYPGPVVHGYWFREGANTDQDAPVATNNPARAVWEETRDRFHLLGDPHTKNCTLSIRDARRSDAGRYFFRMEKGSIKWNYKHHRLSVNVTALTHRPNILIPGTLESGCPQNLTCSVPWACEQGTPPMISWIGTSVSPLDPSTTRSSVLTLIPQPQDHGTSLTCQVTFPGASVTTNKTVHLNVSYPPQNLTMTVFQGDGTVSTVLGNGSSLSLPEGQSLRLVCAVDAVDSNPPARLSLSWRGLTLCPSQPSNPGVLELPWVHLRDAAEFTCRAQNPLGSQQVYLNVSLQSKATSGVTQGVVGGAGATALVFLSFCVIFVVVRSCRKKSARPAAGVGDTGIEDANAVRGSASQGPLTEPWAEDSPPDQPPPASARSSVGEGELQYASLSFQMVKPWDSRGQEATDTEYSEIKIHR
Assay [4] has as its system Trypanosoma cruzi. In words: Trypanosoma cruzi phosphomannomutase and mannose-1-phosphate guanylyltransferase assay. It is filed as functional. The following applies: 10 µM.
Assay [5] addresses T2, Arginase-2, mitochondrial (Homo sapiens) (UniProt P78540).
T2 sequence (whole entry): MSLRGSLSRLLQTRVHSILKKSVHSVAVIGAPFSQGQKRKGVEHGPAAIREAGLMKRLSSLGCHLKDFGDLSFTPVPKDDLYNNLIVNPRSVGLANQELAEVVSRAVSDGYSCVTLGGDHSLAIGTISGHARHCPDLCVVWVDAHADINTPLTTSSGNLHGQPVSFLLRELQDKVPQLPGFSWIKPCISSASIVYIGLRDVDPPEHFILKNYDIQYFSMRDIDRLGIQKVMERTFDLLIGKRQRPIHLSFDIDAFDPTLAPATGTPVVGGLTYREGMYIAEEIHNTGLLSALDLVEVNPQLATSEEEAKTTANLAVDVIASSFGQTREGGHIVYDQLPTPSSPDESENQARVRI
In words: in vitro enzyme assay to detect the production of urea directly proportional to the activity of Arginase II. Also: in the data most compounds retested in dose-response had high values. It is filed as functional. The note with it: 33.3 µM.

For assay [6], the target named is T3, Proteasome subunit beta (Trypanosoma cruzi) (UniProt O96673).
T3 sequence (whole entry): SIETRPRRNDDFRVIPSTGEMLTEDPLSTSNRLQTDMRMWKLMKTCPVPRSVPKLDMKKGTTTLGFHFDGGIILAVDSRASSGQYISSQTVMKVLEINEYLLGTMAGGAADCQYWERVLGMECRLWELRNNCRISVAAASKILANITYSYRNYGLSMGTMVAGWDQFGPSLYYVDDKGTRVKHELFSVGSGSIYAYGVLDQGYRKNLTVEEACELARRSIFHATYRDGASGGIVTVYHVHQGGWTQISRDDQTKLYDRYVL
The assay is described as follows: Trypanosoma cruzi proteasome chymotrypsin-like activity (TcProtChymo) assay. Also: in the data most compounds retested in dose-response had high values. The format is functional. The following applies: 9.37 µM.

The species entered for assay [7] is Homo sapiens. In words: To identify inhibition of the IFN signalling (Jak-Stat) pathway via expression of an eGFP reporter gene under the control of an IFN-stimulated response element (ISRE) containing MxA promoter. It is filed as functional. The following applies: 30 µM. A general note: In a reporter assay the amount or activity of a reporter protein is the signal.

In assay [8] the target is T4, Tyrosyl-tRNA synthetase, putative (Trypanosoma cruzi (strain CL Brener)) (UniProt Q4DSP6).
T4 sequence (whole entry): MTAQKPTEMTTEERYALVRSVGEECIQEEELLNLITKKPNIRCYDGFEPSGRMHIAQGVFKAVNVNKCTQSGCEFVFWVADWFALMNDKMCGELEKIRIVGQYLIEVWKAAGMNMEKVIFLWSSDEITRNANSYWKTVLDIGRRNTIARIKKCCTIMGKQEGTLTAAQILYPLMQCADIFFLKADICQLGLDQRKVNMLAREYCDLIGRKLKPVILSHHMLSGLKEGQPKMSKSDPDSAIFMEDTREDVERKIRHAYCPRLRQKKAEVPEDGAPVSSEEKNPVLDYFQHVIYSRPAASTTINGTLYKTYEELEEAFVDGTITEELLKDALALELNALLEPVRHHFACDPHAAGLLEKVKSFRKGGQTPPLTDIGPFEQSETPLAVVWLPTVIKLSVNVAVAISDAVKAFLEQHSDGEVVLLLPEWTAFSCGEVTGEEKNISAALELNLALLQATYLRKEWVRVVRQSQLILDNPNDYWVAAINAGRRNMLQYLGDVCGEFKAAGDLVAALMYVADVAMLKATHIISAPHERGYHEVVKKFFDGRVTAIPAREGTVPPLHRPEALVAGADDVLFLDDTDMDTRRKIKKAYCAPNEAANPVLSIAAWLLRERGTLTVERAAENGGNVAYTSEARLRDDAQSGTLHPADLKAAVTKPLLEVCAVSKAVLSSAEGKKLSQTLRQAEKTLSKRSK
In words: Trypanosoma cruzi tyrosyl tRNA synthetase (TcYRS) _High Tyrosine SOP. Also: in the data most compounds retested in dose-response had high values. The format is functional. The following applies: 30 µM.

For assay [9], the target named is T4, Tyrosyl-tRNA synthetase, putative (Trypanosoma cruzi (strain CL Brener)). The assay is described as follows: Trypanosoma cruzi tyrosyl tRNA synthetase (TcYRS) SOP. It is filed as functional. The following applies: 30 µM.
In assay [10] the target is Chromo domain-containing protein 1 (Saccharomyces cerevisiae (strain ATCC 204508 / S288c) (Baker's yeast)) (UniProt P32657). In words: ScCHD-1 Enzyme Inhibition Assay. Also: in the data most compounds retested in dose-response had high values. The format is functional. The note with it: 30 µM.
Chromo domain-containing protein 1 (Saccharomyces cerevisiae (strain ATCC 204508 / S288c) (Baker's yeast)), sequence (P32657 whole entry, the tested form may be a part): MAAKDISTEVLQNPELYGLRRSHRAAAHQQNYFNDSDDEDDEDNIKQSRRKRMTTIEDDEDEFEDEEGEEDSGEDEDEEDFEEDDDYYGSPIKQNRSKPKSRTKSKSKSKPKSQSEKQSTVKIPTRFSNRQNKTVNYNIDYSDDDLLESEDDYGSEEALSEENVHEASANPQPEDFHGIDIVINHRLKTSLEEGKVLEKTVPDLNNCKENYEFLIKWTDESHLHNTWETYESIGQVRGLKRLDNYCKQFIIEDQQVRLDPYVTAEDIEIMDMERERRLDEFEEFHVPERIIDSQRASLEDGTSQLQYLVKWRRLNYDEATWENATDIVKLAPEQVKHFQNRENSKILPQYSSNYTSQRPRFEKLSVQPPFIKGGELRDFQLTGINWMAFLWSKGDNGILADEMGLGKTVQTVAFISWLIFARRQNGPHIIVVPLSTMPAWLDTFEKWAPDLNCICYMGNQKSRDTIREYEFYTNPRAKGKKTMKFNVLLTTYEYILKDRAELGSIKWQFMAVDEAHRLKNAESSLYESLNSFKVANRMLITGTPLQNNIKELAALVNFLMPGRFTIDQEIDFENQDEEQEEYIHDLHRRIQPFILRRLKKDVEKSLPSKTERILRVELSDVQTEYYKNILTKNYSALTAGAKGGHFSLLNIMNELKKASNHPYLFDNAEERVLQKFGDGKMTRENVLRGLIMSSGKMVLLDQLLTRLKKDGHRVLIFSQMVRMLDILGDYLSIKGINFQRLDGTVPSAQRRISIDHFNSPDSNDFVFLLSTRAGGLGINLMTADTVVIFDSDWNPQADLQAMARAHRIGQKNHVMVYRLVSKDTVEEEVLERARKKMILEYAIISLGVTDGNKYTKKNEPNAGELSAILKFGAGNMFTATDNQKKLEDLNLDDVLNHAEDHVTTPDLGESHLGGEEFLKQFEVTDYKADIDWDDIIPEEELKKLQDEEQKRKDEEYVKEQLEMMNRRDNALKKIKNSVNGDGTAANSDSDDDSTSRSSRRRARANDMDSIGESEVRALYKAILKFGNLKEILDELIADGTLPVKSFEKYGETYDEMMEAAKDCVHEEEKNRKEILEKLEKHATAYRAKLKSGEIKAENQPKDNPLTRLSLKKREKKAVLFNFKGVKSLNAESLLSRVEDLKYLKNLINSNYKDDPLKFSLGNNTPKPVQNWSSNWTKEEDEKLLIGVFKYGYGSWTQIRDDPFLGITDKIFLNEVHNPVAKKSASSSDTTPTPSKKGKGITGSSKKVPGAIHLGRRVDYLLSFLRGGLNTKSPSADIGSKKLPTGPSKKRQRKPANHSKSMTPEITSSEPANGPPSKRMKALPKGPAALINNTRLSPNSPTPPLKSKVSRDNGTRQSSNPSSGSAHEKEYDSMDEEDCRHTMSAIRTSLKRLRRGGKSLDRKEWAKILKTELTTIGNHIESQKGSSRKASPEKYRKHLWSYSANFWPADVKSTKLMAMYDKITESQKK

Protein translocase subunit SecA (Escherichia coli (strain K12)), sequence (P10408 whole entry): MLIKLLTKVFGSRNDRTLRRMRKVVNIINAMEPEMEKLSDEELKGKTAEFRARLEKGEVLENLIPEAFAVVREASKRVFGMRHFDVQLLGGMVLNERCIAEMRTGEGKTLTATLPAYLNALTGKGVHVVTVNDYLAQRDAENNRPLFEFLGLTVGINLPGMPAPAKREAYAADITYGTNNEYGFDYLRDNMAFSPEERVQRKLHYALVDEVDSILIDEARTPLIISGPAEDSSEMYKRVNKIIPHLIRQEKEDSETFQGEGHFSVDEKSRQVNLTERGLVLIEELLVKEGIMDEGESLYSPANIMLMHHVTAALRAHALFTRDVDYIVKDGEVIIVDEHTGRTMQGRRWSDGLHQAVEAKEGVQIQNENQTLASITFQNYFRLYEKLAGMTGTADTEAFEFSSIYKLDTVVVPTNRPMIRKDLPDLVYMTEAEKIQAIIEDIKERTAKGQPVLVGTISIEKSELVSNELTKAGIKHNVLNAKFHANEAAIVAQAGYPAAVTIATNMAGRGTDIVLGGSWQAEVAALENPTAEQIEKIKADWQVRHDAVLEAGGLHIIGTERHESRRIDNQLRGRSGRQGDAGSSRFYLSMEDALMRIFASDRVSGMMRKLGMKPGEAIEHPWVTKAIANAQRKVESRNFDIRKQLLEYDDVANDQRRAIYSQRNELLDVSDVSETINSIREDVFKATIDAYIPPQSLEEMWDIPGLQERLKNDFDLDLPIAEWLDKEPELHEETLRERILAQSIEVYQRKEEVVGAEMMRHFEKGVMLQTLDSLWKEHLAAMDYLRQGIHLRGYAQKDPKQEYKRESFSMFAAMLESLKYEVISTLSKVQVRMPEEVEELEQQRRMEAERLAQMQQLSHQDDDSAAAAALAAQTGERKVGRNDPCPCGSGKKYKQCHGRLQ

Consider `Cc1cncc(C2CCCN(Cc3cccn3C)C2)n1` (stereo not given), for which the Percent Effect in assay [1] is -2.21%; in [2] it was 12%; in assay [3], 2.11%; in [4] it was -0.592%; in assay [5] it was -6.64%; in assay [6], 10.5%. For the same compound, the Percent Effect in [7] was 6.97%; in [8], 9.52%; in assay [9], 12.5%; in [10], -15.4%.

Consider `Cc1cc(CN(C)C(=O)c2ccc(C(F)(F)F)nc2)no1`, for which the Percent Effect in assay [1] is -1.51%; in assay [2] it was -2.67%; in assay [3], 3.03%; in [4], -3.61%; in assay [5] it was 3.1%; in assay [6], 1.27%. Further, the Percent Effect in assay [7] is -6.24%; in assay [8], -1.58%; in [9] it was 5.13%; in [10], 14.8%.

Take `CCN1CCC2(C=C(C(=O)NC3CC3)c3ccccc32)CC1`: the Percent Effect in assay [1] is 2.3%; in assay [2] it was 6.49%; in assay [3] it was -1%; in [4], 1.13%; in [5], 0%; in assay [6], -2.49%. The Percent Effect in assay [7] is -10.8%; in assay [8] it was -0.966%; in assay [9] it was 2.5%; in assay [10], -3.59%.

`CN(C)CC1CN(Cc2coc(-c3ccccc3Cl)n2)CCO1` (stereo not given): the Percent Effect in assay [1] was -1.66%; in assay [2], 13.3%; in [3] it was -4.39%; in assay [4], -2.41%; in assay [5] it was 2.66%; in assay [6] it was 10.6%. The Percent Effect in assay [7] was 3.83%; in assay [8] it was 0.526%; in assay [9], 5.13%; in [10], -10.4%.

Turning to `CNC(=O)c1ccc(CN(C(=O)c2scnc2C)C2CC2)cc1`, the Percent Effect is -5.91% in assay [1]; -7.69% in [2]; -10.3% in [3]; -0.845% in assay [4]; -2.87% in assay [5]; 3.67% in assay [6]. In addition, the Percent Effect in [7] was 17.5%; in assay [8], -3.35%; in assay [9] it was -6.02%; in assay [10], -4.57%.

`Cc1cnc(CN2CCCC2c2noc(C)n2)cn1` (stereo not given): the Percent Effect in assay [1] was -3.01%; in [2], -2.67%; in assay [3], -1.58%; in assay [4] it was 0.602%; in assay [5] it was 0.444%; in assay [6], 14.5%. For the same compound, the Percent Effect was -11.3% in [7], 11.1% in [8], 12.8% in assay [9] and -6.87% in assay [10].

For the compound `COc1cccc2c1OCC(C(=O)N1CCC(N3CCOC3=O)CC1)C2` (stereo not given), the Percent Effect is -6.75% in [1]; 13.5% in assay [2]; 15.6% in assay [3]; 4.95% in assay [4]; 10.8% in assay [5]; 9.59% in [6]. Besides, the Percent Effect was 8.78% in [7], 9.04% in assay [8], 12.2% in [9] and -5.88% in [10].

In the case of `O=C(NCc1cc(O)ncn1)C1COc2ccccc2C1` (stereo not given), the Percent Effect in assay [1] is -3.59%; in assay [2], 10.8%; in [3] it was 17.9%; in assay [4], 3.59%; in assay [5], 12.9%; in assay [6], 13%. Moreover, the Percent Effect is 9.77% in assay [7], 5.85% in assay [8], 17.1% in assay [9] and -2.86% in [10].

As to `O=C(O)c1cc(S(=O)(=O)N2CCOc3ccccc32)ccc1F`, the Percent Effect is -6.51% in assay [1]; 10.3% in assay [2]; -10.2% in assay [3]; 5.54% in [4]; -0.82% in assay [5]; 10.8% in assay [6]. For the same compound, the Percent Effect is -4.8% in assay [7], -0.478% in [8], 18.1% in assay [9] and -3.79% in [10].

On to `CCCN1CCCn2nc(CNS(=O)(=O)c3cccc(C#N)c3)cc2C1`, for which the Percent Effect in assay [1] is -7.29%; in assay [2], 8.11%; in assay [3], 11.2%; in [4], 1.84%; in [5], 2.45%; in [6] it was 19.4%. Moreover, the Percent Effect came to 9.83% in assay [7], 6.92% in assay [8], 21.9% in [9] and 95% in assay [10].

On to `COc1ncc(C2CC(=O)NCc3nc4ccccn4c32)cn1` (stereo not given), for which the Percent Effect is -5.62% in assay [1]; 5.41% in [2]; 1.68% in assay [3]; -1.46% in assay [4]; 1.75% in assay [5]; 6.34% in [6]. The Percent Effect in assay [7] was 3.05%; in [8], 7.98%; in assay [9] it was 14.6%; in assay [10], -1.5%.
